Seven compounds from PubChem BioAssay (EPA / NIEHS) can be followed below.

Records with an inconclusive call do not appear. Active and inactive are the calls of the source. The calls were made as follows, unless noted: active = hit-call score of the fitted dose curve at least 0.9, where 1 is the maximum; inactive = score below 0.9.

Usually AC50 stands for the concentration giving half of the maximal activity seen.

The nature of assay [1]: ATG_Ets_CIS: Attagene CIS-FACTORIAL HepG2 Assay for human Erythroblast Transformation Specific (ETS) (AID 2282941). The note with it: HepG2 ETS cis-reporter transcription, actives raise or lower the signal. In a few lines: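 Cis-regulated reporter mRNA induction in HepG2 (transient transfection), 24 h exposure, RT-PCR plus capillary electrophoresis detection; DMSO serves as negative control and baseline.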

In assay [2] the target is Hypoxia-inducible factor 1-alpha (Homo sapiens) (UniProt Q16665). In words: ATG_HIF1a_CIS: Attagene CIS-FACTORIAL HepG2 Assay for human Hypoxia Inducible Factor 1 (HIF1A) (AID 2282951). The note with it: HepG2 Attagene cis-factorial HIF1a reporter transcription; actives raise or lower the signal. In a few lines: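 HepG2 cells transiently transfected with multiplexed cis-promoter reporter units; reporter mRNA read 24 h after dosing by RT-PCR, 6-FAM primer-extension labelling, HpaI digestion and capillary electrophoresis. Bidirectional fit versus DMSO baseline.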
Chain of Hypoxia-inducible factor 1-alpha (Homo sapiens) (Q16665 whole entry, looked up): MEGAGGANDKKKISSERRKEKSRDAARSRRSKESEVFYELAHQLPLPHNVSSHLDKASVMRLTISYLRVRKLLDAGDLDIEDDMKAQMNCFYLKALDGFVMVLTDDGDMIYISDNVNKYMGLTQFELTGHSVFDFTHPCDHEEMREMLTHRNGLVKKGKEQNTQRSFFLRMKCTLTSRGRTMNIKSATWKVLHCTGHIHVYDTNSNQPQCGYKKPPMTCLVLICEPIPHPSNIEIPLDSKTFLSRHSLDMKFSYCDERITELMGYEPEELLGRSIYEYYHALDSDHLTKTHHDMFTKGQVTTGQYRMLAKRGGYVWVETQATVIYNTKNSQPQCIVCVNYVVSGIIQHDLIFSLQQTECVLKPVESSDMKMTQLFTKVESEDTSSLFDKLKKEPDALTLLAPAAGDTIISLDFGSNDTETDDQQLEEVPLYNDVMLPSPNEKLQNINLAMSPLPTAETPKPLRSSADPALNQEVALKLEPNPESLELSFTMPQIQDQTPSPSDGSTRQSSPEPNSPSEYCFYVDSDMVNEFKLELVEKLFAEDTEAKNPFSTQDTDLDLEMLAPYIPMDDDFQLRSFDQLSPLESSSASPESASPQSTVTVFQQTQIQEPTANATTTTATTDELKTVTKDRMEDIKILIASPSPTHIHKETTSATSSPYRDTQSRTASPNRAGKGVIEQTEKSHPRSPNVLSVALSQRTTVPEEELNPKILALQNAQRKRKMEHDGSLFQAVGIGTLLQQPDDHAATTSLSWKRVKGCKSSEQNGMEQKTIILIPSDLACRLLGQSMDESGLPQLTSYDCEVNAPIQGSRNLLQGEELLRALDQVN

Assay [3] deals with Hepatocyte nuclear factor 6 (Homo sapiens) (UniProt Q9UBC0). The assay can be described thus: ATG_HNF6_CIS: Attagene CIS-FACTORIAL HepG2 Assay for human Hepatocyte Nuclear Factor 6 (HNF6) (AID 2282952). The conditions noted are these: HepG2 Attagene cis-factorial HNF6 reporter transcription; actives raise or lower the signal. In a few lines: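 Twenty-four-hour chemical treatment of reporter-transfected HepG2 cells precedes RNA isolation, DNase-treated reverse transcription and PCR of reporter sequences. Labelled fragments are sized by capillary electrophoresis and fitted bidirectionally versus DMSO.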
Chain of Hepatocyte nuclear factor 6 (Homo sapiens) (Q9UBC0 whole entry, looked up, the tested form may be a part): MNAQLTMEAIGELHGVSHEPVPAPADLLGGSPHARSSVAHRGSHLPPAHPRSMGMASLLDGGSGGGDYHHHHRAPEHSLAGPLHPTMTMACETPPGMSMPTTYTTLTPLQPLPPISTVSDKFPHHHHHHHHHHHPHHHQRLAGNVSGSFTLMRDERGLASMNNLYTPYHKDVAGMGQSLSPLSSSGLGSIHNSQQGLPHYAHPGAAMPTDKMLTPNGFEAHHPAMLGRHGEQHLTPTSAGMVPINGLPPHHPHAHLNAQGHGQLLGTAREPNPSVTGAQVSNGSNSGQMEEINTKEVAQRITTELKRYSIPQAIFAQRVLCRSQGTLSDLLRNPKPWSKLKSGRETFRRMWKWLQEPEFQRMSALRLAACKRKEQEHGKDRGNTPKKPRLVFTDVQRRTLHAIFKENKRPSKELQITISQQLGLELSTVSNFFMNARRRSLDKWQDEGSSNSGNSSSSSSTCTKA

Assay [4] concerns the target Heat shock factor protein 1 (Homo sapiens) (UniProt Q00613). The assay can be described thus: ATG_HSE_CIS: Attagene CIS-FACTORIAL HepG2 Assay for human Heat Shock Transcription Factor 1 (HSE) (AID 2282953). The note with it: HepG2 HSE cis-reporter, Attagene RNA transcription; actives raise or lower the signal. In a few lines: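 Cells were transfected with cis-element-driven reporter constructs, dosed for 24 h, then total RNA was reverse-transcribed and reporter cDNA amplified, FAM-labelled and digested with HpaI. Fragments were resolved by capillary electrophoresis; gain or loss was fitted against DMSO.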

The nature of assay [5]: ATG_TA_CIS: Attagene CIS-FACTORIAL HepG2 Assay for human TA Basal Promoter (AID 2282964). The note with it: HepG2 Attagene CIS-factorial TA basal promoter reporter; actives raise or lower the signal. In a few lines: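 Steps: transfect HepG2 with MRTUs; dose 24 h; isolate RNA, DNase-treat, reverse-transcribe; PCR and FAM-label reporter cDNA; digest with HpaI 2h at 37 C; run capillary electrophoresis. Activity fitted both directions against DMSO.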

Assay [6] in a line: ATG_TCF_b_cat_CIS: Attagene CIS-FACTORIAL HepG2 Assay for human T-Cell-Factor with beta-catenin (TCF/b-cat) (AID 2282965). The conditions noted are these: HepG2 TCF/beta-catenin cis-reporter transcription, actives raise or lower the signal. In a few lines:
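In this cis-format system, transfected HepG2 cells report endogenous transcription factor activity. Readout after 24 h exposure is reporter transcript abundance from RT-PCR and capillary electrophoresis, analysed for gain or loss of signal versus DMSO.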

Assay [7] can be described thus: ATG_TAL_CIS: Attagene CIS-FACTORIAL HepG2 Assay for human TAL Basal Promoter (AID 2282966).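 Also: background control endpoint measuring basal TAL promoter reporter mRNA not a specific factor.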 The note with it: HepG2 Attagene cis-factorial TAL promoter reporter; actives raise or lower the signal. In a few lines:
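Human hepatoma HepG2 cells, transfected with promoter-regulated reporter units, were treated 24 h. Reporter transcript levels, measured through RT-PCR and capillary electrophoresis, were fitted for gain or loss relative to DMSO.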

A short description of assay [8]: ATG_TGFb_CIS: Attagene CIS-FACTORIAL HepG2 Assay for human Transforming Growth Factor (TGF) (AID 2282967). The conditions noted are these: HepG2 Attagene CIS TGFb reporter, mRNA transcription; actives raise or lower the signal. In a few lines:
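Cells were dosed for 24 hours, after which total RNA was reverse-transcribed and reporter sequences amplified, labeled and sized by capillary electrophoresis. Activity was fitted in both directions against DMSO.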

For assay [9], the target named is X-box-binding protein 1 (Homo sapiens) (UniProt P17861). The assay can be described thus: ATG_Xbp1_CIS: Attagene CIS-FACTORIAL HepG2 Assay for human X-box Binding Protein 1 (XBP1) (AID 2282972). The note with it: HepG2 XBP1 cis-element reporter, Attagene multiplex; actives raise or lower the signal. In a few lines:
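Multiplexed cis-reporter readout in transfected HepG2 liver cells. Exposure lasted 24 hours. Activity in either direction was fitted against DMSO as negative control and baseline.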

In assay [10] the target is Transcriptional activator Myb (Homo sapiens) (UniProt P10242). The assay can be described thus: ATG_Myb_CIS: Attagene CIS-FACTORIAL HepG2 Assay for human Myeloblastosis (Myb) Proto-Oncogene Transcription Factor (AID 2282986). The conditions noted are these: HepG2 Attagene CIS-FACTORIAL Myb reporter transcription; actives raise or lower the signal. In a few lines:
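HepG2 cells were transiently transfected with cis-regulated multiple reporter transcription units reflecting endogenous Myb activity, then exposed to compound for 24 hours. Reporter mRNA was measured by RT-PCR with capillary electrophoresis; bidirectional fitting versus DMSO baseline.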

The target in assay [11] is Nuclear respiratory factor 1 (Homo sapiens) (UniProt Q16656). The assay can be described thus: ATG_NRF1_CIS: Attagene CIS-FACTORIAL HepG2 Assay for human Nuclear Respiratory Factor 1 (NRF1) Orphan Gene (AID 2282987). The conditions noted are these: HepG2 NRF1 cis-element reporter, Attagene multiplex; actives raise or lower the signal. In a few lines: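 HepG2 cells transiently transfected with multiple reporter transcription units under cis-regulatory promoter control, so endogenous transcription-factor activity is read. After 24 h compound exposure, reporter mRNA quantified by RT-PCR, fluorescent labelling, HpaI digestion and capillary electrophoresis; bidirectional fitting versus DMSO.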
Chain of Nuclear respiratory factor 1 (Homo sapiens) (Q16656 whole entry, looked up): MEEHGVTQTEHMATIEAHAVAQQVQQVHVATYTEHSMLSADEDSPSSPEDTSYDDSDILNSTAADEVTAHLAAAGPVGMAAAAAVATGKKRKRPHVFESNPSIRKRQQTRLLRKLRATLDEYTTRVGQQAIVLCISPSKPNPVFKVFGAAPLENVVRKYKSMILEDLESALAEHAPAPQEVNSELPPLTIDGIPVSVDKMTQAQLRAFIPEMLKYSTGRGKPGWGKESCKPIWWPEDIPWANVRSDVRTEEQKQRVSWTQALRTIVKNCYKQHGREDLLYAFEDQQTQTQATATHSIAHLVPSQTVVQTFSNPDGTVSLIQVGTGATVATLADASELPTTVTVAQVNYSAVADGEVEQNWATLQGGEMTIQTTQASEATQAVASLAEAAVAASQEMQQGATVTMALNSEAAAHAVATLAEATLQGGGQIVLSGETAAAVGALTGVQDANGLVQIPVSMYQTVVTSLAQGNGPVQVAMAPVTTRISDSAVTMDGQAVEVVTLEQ

In assay [12] the target is Myc proto-oncogene protein (Homo sapiens) (UniProt P01106). The assay can be described thus: ATG_Myc_CIS: Attagene CIS-FACTORIAL HepG2 Assay for human Myelocytomatosis (Myc) Proto-Oncogene Transcription Factor (AID 2282990). The conditions noted are these: HepG2, Attagene cis-reporter transcription factor activity; actives raise or lower the signal. In a few lines:
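DMSO-normalised, bidirectionally fitted reporter mRNA signal. HepG2 cells transfected with cis reporter constructs, treated 24 h; transcripts detected by RT-PCR, 6-FAM primer extension and CE.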

Assay [13] can be described thus: ATG_NRF2_ARE_CIS: Attagene CIS-FACTORIAL HepG2 Assay for human Nuclear Factor Erythroid 2 Related Factor 2 (NFR2) response to Antioxidant Response Elements (ARE) (AID 2282992).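 As to AC50: reporter mRNA level measured by RT-PCR and capillary electrophoresis fluorescence.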 The conditions noted are these: HepG2 Attagene ARE/NRF2 reporter, transcription factor activity; actives raise or lower the signal. In a few lines: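 Endogenous transcription factor activity in human liver HepG2 cells is tracked via a cis-element-driven reporter within a multiplexed set. mRNA induction is read by RT-PCR and capillary electrophoresis after 24 h, with DMSO as baseline.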

A short description of assay [14]: ATG_Oct_MLP_CIS: Attagene CIS-FACTORIAL HepG2 Assay for human Octamer-Binding Transcription Factor (Oct) (AID 2282993). The conditions noted are these: HepG2 Attagene cis-factorial Oct reporter, mRNA; actives raise or lower the signal. In a few lines:
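Multiplexed cis-reporter assay in human liver HepG2 cells, 24 h incubation. Reporter RNA amplified and labelled, then resolved by capillary electrophoresis; DMSO serves as negative control and baseline.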

Assay [15] has as its target Cellular tumor antigen p53 (Homo sapiens) (UniProt P04637). The assay can be described thus: ATG_p53_CIS: Attagene CIS-FACTORIAL HepG2 Assay for human p53 Transcription Factor (AID 2282994). The conditions noted are these: HepG2 p53 cis-element reporter, Attagene mRNA; actives raise or lower the signal. In a few lines:
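Steps: transfect HepG2 with multiplexed cis reporter constructs; dose chemicals 24 h; extract RNA, reverse-transcribe, PCR-amplify reporter sequences; FAM-label, HpaI-digest, resolve fragments by CE. Activity fitted both directions relative to DMSO.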

The nature of assay [16]: ATG_XTT_Cytotoxicity: Cytotoxicity Assessment in the Attagene TRANS-FACTORIAL HepG2 Assay (AID 2283584; active = hit-call score of the fitted dose curve at least 0.9, where 1 is the maximum). In a few lines:
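24 h chemical exposure of reporter-transfected HepG2; XTT signal loss vs DMSO indicates cytotoxicity.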

A short description of assay [17]: ATG_M_06_CIS: Attagene CIS-FACTORIAL HepG2 Assay for M06 Transcription Factor (Internal Marker) (AID 2282950). The conditions noted are these: HepG2 Attagene CIS-FACTORIAL M06 internal marker reporter; actives raise or lower the signal. In a few lines:
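Steps: transfect HepG2 with multiplexed cis-element reporter constructs; dose chemical 24 h; extract RNA with DNase treatment; reverse-transcribe, PCR-amplify, 6-FAM label, HpaI digest; separate fragments by capillary electrophoresis. Activity fitted both directions versus DMSO.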

Assay [18] in a line: ATG_Sox_CIS: Attagene CIS-FACTORIAL HepG2 Assay for human SRY-box transcription factor (SOX) (AID 2282960). The note with it: HepG2 Attagene cis-factorial SOX reporter, mRNA; actives raise or lower the signal. In a few lines:
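HepG2 cells transiently transfected with cis-element-driven multiple reporter transcription units, dosed 24 h; reporter mRNA measured by RT-PCR, FAM labelling, HpaI digestion and capillary electrophoresis. Bidirectional fit versus DMSO baseline.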

Assay [19] has as its target Nuclear receptor subfamily 1 group I member 2 (Homo sapiens) (UniProt O75469). The assay can be described thus: ATG_PXR_TRANS: Attagene TRANS-FACTORIAL HepG2 Assay for human Pregnane X Receptor (PXR) (AID 2283008; active = hit-call score of the fitted dose curve at least 0.9, where 1 is the maximum). In a few lines:
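HepG2 transfected (FuGene 6) with GAL4-UAS reporter units + PXR-Gal4 chimera; dosed 24 h. Total RNA → oligo(dT) RT → PCR → 6-FAM primer extension → HpaI cut → CE. Gain-of-signal vs DMSO.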

Assay [20] can be described thus: ATG_DR4_LXR_CIS: Attagene CIS-FACTORIAL HepG2 Assay for human Liver X Receptor (LXR), DR4 submotif (AID 2282929). The conditions noted are these: HepG2 Attagene DR4 cis-reporter, mRNA transcription; actives raise or lower the signal. In a few lines: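 HepG2 cells transiently transfected with cis-promoter-driven multiplexed reporter units (DR4 element) were dosed for 24 h. Reporter mRNA was quantified by RT-PCR, fluorescent primer extension, HpaI digestion and capillary electrophoresis; bidirectional fitting versus DMSO baseline.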

Chain of Heat shock factor protein 1 (Homo sapiens) (Q00613 whole entry, looked up, the tested form may be a part): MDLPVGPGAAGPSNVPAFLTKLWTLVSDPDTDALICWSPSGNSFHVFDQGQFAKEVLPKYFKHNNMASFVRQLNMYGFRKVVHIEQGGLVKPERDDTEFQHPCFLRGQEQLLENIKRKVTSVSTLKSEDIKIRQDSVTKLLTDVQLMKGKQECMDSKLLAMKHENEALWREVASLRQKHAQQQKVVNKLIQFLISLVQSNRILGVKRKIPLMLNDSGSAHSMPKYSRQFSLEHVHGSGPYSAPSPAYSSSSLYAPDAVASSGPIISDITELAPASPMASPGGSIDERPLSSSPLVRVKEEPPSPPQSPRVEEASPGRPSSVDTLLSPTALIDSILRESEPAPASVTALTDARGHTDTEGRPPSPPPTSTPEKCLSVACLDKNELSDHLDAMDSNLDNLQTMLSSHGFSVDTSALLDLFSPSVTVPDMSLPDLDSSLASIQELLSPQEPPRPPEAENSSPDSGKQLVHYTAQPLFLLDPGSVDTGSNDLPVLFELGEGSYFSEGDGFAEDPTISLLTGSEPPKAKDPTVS
Chain of Nuclear receptor subfamily 1 group I member 2 (Homo sapiens) (O75469 whole entry, looked up, the tested form may be a part): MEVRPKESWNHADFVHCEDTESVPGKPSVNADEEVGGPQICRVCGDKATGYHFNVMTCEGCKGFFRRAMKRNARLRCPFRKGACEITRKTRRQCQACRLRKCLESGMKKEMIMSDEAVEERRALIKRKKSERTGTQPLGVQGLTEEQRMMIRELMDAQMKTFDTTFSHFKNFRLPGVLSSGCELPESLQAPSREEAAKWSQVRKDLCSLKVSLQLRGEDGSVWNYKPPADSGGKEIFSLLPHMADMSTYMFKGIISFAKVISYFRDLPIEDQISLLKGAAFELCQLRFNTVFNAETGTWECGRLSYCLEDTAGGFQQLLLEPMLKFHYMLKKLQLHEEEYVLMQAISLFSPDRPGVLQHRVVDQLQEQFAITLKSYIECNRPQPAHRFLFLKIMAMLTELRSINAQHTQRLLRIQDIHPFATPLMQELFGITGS
Chain of X-box-binding protein 1 (Homo sapiens) (P17861 whole entry, looked up): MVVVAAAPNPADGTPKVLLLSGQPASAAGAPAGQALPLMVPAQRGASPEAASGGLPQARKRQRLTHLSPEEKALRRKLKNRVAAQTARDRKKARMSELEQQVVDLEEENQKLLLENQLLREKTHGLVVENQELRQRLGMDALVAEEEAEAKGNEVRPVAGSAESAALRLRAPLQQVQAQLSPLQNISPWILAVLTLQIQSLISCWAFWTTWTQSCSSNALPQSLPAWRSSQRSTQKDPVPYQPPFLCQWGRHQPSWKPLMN
Chain of Cellular tumor antigen p53 (Homo sapiens) (P04637 whole entry, looked up, the tested form may be a part): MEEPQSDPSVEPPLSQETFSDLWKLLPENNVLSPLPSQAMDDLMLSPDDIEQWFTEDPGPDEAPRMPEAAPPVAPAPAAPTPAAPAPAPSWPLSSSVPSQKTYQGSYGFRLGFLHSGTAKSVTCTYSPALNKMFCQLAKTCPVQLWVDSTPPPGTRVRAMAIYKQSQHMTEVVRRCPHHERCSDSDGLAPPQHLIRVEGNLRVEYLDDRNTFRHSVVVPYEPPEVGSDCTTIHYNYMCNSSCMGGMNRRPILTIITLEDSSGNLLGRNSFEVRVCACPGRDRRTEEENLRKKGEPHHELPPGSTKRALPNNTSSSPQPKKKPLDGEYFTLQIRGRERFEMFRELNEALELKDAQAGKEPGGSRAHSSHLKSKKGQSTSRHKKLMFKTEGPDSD
Chain of Transcriptional activator Myb (Homo sapiens) (P10242 whole entry, looked up): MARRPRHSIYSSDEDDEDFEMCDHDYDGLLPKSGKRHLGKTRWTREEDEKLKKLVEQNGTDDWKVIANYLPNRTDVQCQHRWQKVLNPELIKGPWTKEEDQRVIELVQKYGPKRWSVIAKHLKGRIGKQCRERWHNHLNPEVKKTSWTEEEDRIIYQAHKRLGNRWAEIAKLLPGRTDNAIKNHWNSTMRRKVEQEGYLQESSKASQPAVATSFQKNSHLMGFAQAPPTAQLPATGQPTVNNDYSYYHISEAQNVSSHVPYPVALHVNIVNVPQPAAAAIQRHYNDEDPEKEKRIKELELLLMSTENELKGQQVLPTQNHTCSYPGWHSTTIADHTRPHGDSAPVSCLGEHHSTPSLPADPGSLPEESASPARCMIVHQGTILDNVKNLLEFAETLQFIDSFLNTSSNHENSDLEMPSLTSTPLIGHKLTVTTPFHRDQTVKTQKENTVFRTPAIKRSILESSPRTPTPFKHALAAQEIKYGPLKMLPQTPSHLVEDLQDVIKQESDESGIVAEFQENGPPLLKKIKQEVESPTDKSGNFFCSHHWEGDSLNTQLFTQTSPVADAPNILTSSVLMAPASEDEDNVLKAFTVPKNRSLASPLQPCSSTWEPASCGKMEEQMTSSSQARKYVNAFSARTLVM
Chain of Myc proto-oncogene protein (Homo sapiens) (P01106 whole entry, looked up): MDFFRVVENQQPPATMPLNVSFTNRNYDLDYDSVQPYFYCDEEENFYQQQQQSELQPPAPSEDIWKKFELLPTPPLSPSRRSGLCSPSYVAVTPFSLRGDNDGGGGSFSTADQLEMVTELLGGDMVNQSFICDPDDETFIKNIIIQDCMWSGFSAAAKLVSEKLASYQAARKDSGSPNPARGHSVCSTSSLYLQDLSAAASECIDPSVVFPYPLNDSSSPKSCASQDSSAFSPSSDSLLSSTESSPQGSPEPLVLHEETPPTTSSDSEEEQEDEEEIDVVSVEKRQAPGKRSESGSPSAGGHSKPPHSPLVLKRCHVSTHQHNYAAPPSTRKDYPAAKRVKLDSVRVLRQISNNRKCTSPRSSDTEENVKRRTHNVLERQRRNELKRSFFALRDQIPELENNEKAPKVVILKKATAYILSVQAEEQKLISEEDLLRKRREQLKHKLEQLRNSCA

Consider `C=CCOC(=O)C(=C)C`, for which the compound was classed as inactive in assay [1], in [2], in assay [3], in assay [4], in assay [5] and in [6]. Further, the compound was called inactive in [7], in assay [8], in assay [9], in assay [10], in assay [11] and in [12]. The compound was called inactive in assay [13], in assay [14], in [15] and in assay [16].

For the compound `COC(=O)[C@]1(C)CCC[C@@]2(C)[C@H]1CC=C1C=C(C(C)C)CC[C@@H]12`, the outcome in assay [1], in [17], in assay [2], in [3], in assay [18] and in assay [5] was inactive. The compound was classed as inactive in assay [6], in [8], in [9], in assay [10], in assay [11] and in [12]. The outcome in assay [14], in assay [15] and in assay [16] was inactive. In addition, the concentration at half-maximal activity (AC50) in assay [4] was 26.4 µM (active); in assay [7], 52.4 µM (active); in assay [13] it was 32.2 µM (active); in [19], 25.1 µM (active).

Regarding `NCc1ccccc1`, the result in assay [20], in [1], in [2], in assay [3], in assay [4] and in assay [18] was inactive. For the same compound, the outcome in assay [5], in assay [6], in assay [7], in assay [8], in assay [9] and in assay [10] was inactive. Further, the result in [11], in assay [12], in assay [13], in assay [14], in [15] and in [16] was inactive.

Take `CC(C)CC(=O)CC(C)CC(C)C` (stereo unspecified): the call in [1], in assay [17], in assay [2], in [3], in [4] and in assay [18] was inactive. Further, the result in assay [5], in assay [6], in assay [7], in assay [8], in [9] and in [10] was inactive. Further, the call in [11], in assay [12], in assay [14], in [15] and in assay [19] was inactive. Further, the concentration at half-maximal activity (AC50) in assay [13] was 116 µM (active).

`CN(C)N=Nc1ccccc1`: the compound was called inactive in [20], in assay [1], in [17], in assay [2], in assay [3] and in [4]. Besides, the compound was classed as inactive in assay [5], in [6], in assay [7], in assay [8], in assay [9] and in assay [10]. For the same compound, the outcome in assay [11], in [12], in [14], in assay [15], in [19] and in assay [16] was inactive. The half-maximal activity concentration (AC50) in assay [13] was 177 µM (active).

Take `CCCCCCCCCC/C=C/C1CC(=O)OC1=O` (stereo unspecified): the compound was called inactive in assay [20], in [1], in assay [17], in [2], in assay [3] and in assay [4]. Further, the compound was called inactive in assay [18], in assay [5], in [6], in assay [7], in assay [9] and in [10]. For the same compound, the result in [11], in assay [12], in assay [14], in [15] and in assay [16] was inactive. Further, the AC50 was 100 µM (active) in assay [8] and 79.8 µM (active) in [13].

As for `CN(C)Cc1cc(C(C)(C)C)c(O)c(C(C)(C)C)c1`, the outcome in assay [17], in [2], in assay [3], in assay [4], in [5] and in assay [6] was inactive. The compound was classed as inactive in assay [7], in [8], in assay [9], in assay [10], in [11] and in [12]. The compound was classed as inactive in assay [14], in assay [15], in [19] and in [16]. For the same compound, the AC50 in assay [13] is 37.8 µM (active).
